Screening results (PubChem)
Vaccinia mCherry: vaccinia inhibition (mCherry reporter) | Vaccinia virus mCherry reporter infection, fluorescence | Potency, µM (titrated, usually from 36.5 µM), for inactives: at the highest dose activity change, negative = inhibition, actives largely listed as inhibitors | 310,000 compounds, 0.63% hits | AID 720579; calls by dose curve; tested in A549 cells; note: potency is the fitted concentration of half-maximal effect; nearly all actives have a fitted effect of over 35% in size
FMDV inh: antivirals against foot and mouth disease virus; AID 1159524; FMDV antiviral cell-based qHTS; 410,000 compounds, 1.2% hits; Potency, µM (top dose mostly 57.9 µM), inactives show top-dose activity change, negative = inhibition, actives largely listed as inhibitors; calls by dose curve; tested in HEK293T cells; note: read-out not given here; potency is the fitted concentration of half-maximal effect; nearly all actives have a fitted effect of over 45% in size
Lassa entry inh: inhibitors of Lassa virus binding or cell entry. Lassa virus pseudotype entry inhibition, cell reporter. Potency, µM (titrated, usually from 37.9 µM), for inactives: at the highest dose activity change, negative = inhibition, hits mostly inhibitors. 300,000 compounds, 1.2% hits; calls by dose curve; tested in HEK293 cells; note: potency is the fitted concentration of half-maximal effect; nearly all actives have a fitted effect of over 50% in size
VACV Venus inh: vaccinia inhibition (Venus reporter). Vaccinia virus Venus reporter expression, fluorescence. Potency, µM (titrated, usually from 36.5 µM), inactives show at the highest dose activity change, negative = inhibition, most hits filed as inhibitors. 330,000 compounds, 0.46% hits. AID 720580; calls by dose curve; tested in A549 cells; note: potency is the fitted concentration of half-maximal effect; nearly all actives have a fitted effect of over 30% in size
Marburg entry inh: inhibitors of Marburg virus binding or cell entry; 300,000 compounds, 1.8% hits; Potency, µM (doses to about 37.8 µM), without a hit: top-dose activity change, negative = inhibition, actives largely listed as inhibitors; Marburg virus pseudotyped entry inhibition, cell reporter; calls by dose curve; tested in HEK293 cells; note: potency is the fitted concentration of half-maximal effect
HCMV antiviral: human cytomegalovirus inhibition; HFF cells, HCMV-luciferase reporter, 72 h; active compounds read low; activity change, negative = inhibition, % at 57.5 µM; 410,000 compounds, 4.5% hits; in the data active = activity change below about -60%; inconclusive = no clear call, values can overlap the other calls; inactive = above about -39%
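Steps: HFFs plated, 16 h 37C; compounds added; HCMV-luciferase added to MOI 1 PFU/cell; 72 h 37C; OneGlo reagent, 5 min room temperature; luminescence read, normalized to controls.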
* marks the source's active call; other numbers are inactive results; i = inactive; ? = inconclusive; . = not tested or not shown; + = active, no number; [ ] = another dose, or the depositor's remark. In the library only some 6.5% were active in any assay of this set; here they are far more common. % is set by controls: 0 for no effect and ±100 for the full control effect.

SMILES | Vaccinia mCherry | FMDV inh | Lassa entry inh | VACV Venus inh | Marburg entry inh | HCMV antiviral
CCN(CC)S(=O)(=O)c1ccc(C)c(C)c1 | . | 9% | -3% | . | -4% | -11
N#CC1C=Cc2c(ccc3ccccc23)N1C(=O)c1ccccc1 (configuration not stated) | ? | ? | ? | ? | ? | -83*
CCc1ccccc1N1C(=O)N(Cc2cccc(Cl)c2)c2ccccc2S1(=O)=O | -1% | ? | -23%[46.1 µM] | -1% | . | -105*
Cc1nc2c(-c3ccccc3)c(C)[nH]n2c(=O)c1Cc1ccccc1 | ? | -24% | -26% | -23% | ? | -37
CCOc1ccc(S(=O)(=O)N(CC)CC)cc1N | . | 1% | 7% | . | 19% | -81*
O=c1n(-c2ccccc2)c(=O)n2n1CC[C@@H]1C(=NOC[C@@H](O)COCc3ccco3)[C@H]3O[C@H]3[C@@H](O)[C@H]12 | . | . | . | . | -23%[14.2 µM] | .
COc1cccc(-n2c(/C=C\c3ccc(Cl)cc3)nc3ccccc3c2=O)c1 | -4% | ? | -16%[46.1 µM] | -7% | . | ?
Nc1nc(CCl)nc(Nc2ccc3ccccc3c2)n1 | ? | -26% | 4µM* | ? | ? | -93*
C=C1C(O)[C@@H]2O[C@]3(CC[C@H](/C=C/C(C)[C@@H]4CC(C)=CC5(O[C@H](C[C@@](C)(O)CO)CCC5O)O4)O3)CC[C@H]2O[C@@H]1C(O)CC(C)[C@H]1OC2(CCCCO2)CCC1C (some centres not stated) | ? | -14% | . | 10µM* | . | .
COc1ccc([N+](=O)[O-])c(S(=O)(=O)c2ccc(Cl)cc2)n1 | ? | 13µM* | ? | 10µM* | 4.5µM* | -100*
COC(=O)c1ccc(NC(=O)CC2C(=O)N(c3cccc(OC)c3)C(=O)N2Cc2ccco2)cc1 (configuration not stated) | -3% | -3% | -18%[46.1 µM] | -8% | . | -13
COc1ccc(C(CCN2CCCCC2)c2c(OC)cc(OC)c3c(-c4ccccc4)cc(=O)oc23)cc1 (configuration not stated) | -27% | 18% | . | 14µM* | . | 2
COc1ccccc1NS(=O)(=O)c1cc(NC(=O)c2ccncc2)ccc1N1CCCC1 | -11% | 43% | ? | -19% | 11µM* | -36
COc1ccc(C(=O)N/N=C(\c2ccccc2)c2ccccn2)cc1 | 2.2µM* | -33% | ? | ? | 9.2µM* | -99*
O=c1oc(-c2ccccc2[N+](=O)[O-])nc2ccccc12 | . | -24% | -9% | -5% | -18% | -7
COc1ccc(Nc2cc3c(cn2)cc(-c2cccnc2)n3C)cn1 | . | . | . | . | . | -18
O=S(=O)(N1CC[C@@]23C1=CC=C[C@@H]2N(S(=O)(=O)C(F)(F)F)c1ccccc13)C(F)(F)F | . | . | . | . | . | 35
Cc1ccc(N=C2NC(=O)/C(=C/c3cccn3C)S2)cc1C | -28% | 31% | ? | -23% | ? | ?
CCc1ccc2ncc3c(-c4ccc(F)cc4)nn(CC(=O)NC4CCCCC4)c3c2c1 | -2%[7.34 µM] | -11% | 2%[46.1 µM] | -6%[7.34 µM] | . | 2
CC(NC(=O)C(=O)N1CCCCC1)C(c1cccs1)N1CCN(c2ccccc2)CC1 (configuration not stated) | -2% | -3% | 4%[46.1 µM] | -17% | 9%[46.1 µM] | +
COc1cc(N(C)C)c(OC)cc1/C=C1\C=Cc2ccccc21 | -15% | . | . | -5% | . | .
COc1ccc(-n2c(=S)[nH]c3cc(C(=O)Nc4ccc(C)c(F)c4)ccc3c2=O)c(OC)c1 | i | -17% | ? | ? | ? | -76*
Clc1ccc(OCc2nnc(SCc3nc4ccccc4[nH]3)n2Cc2ccco2)cc1 | . | ? | ? | . | ? | -80*
COc1cc(-c2c(-c3ccc4c(c3)OCO4)noc2-c2ccsc2)cc(OC)c1OC | -10% | . | . | -4% | . | .
CC(=O)c1ccc(-n2cc(-c3ccc(C(C)(C)C)cc3)[n+]3c2SCCC3)cc1 | -8% | ? | ? | -10% | ? | -98*
SMILES | Vaccinia mCherry | FMDV inh | Lassa entry inh | VACV Venus inh | Marburg entry inh | HCMV antiviral
O=C(/C=C/c1cccnc1)c1ccc([N+](=O)[O-])cc1 | ? | -5% | ? | -25% | ? | 149
C#CCN1C(C)=C(C(=O)OC)C(c2cccc([N+](=O)[O-])c2)C(C(=O)OCC)=C1C (configuration not stated) | -11% | -20% | ? | -6% | 14µM* | -29
OC[C@H]1O[C@@H](O[C@H]2[C@H](O)[C@@H](O)[C@H](O)O[C@@H]2CO)[C@H](O)[C@@H](O)[C@@H]1O | i | 2% | . | 0% | . | .
COc1cc(/C=N/NC(=O)CCOc2ccccc2C)cc(Br)c1O | -15% | -15% | 0% | -13% | -24%[46.1 µM] | -31
COc1cccc(CO[C@H]2C=C[C@@H](c3ccccc3)O[C@H]2CO)c1 | . | . | . | . | -7%[14.2 µM] | .
COc1cnc(-c2ccccn2)nc1Sc1c(Cl)cccc1Cl | . | -18% | ? | . | ? | -73*
CC(C)CCn1c(=O)c2sccc2n2c(CCCC(=O)NCCc3ccccc3)nnc12 | -20% | 8% | -25%[46.1 µM] | -10% | . | -13
C=C1C=C(C)n2ncc(C(=O)Nc3cccc(C(=O)Nc4cccc(C(F)(F)F)c4)c3)c2N1 | -15% | . | . | -18% | . | .
CCOc1ccc(NC(=O)CN(C)C(=O)c2cn(-c3ccc(F)cc3)nc2-c2cccc(OC)c2)cc1OCC | -19% | -18% | ? | ? | ? | -14
CC1CCC(C(C)C)C(OC(=O)Cn2c(-c3ccc(F)cc3)[n+](C)c3ccccc32)C1 (configuration not stated) | ? | ? | ? | ? | ? | -102*
Cc1onc(-c2c(Cl)cccc2Cl)c1C(=O)N/N=C(\N)COc1ccc(Cl)cc1 | . | ? | -2% | . | ? | -78*
O=C(CN1CCCCCC1)Nc1cc(C(F)(F)F)ccc1Cl | -11% | -18% | -6% | -7% | -5% | ?
NS(=O)(=O)c1ccc(CCNC(=O)CSc2ccc(Cl)cc2Cl)cc1 | -7% | -16% | -15% | -17% | -1%[46.1 µM] | ?
COC(=O)C1=C(C(=O)OC)[C@@H]2N(C)c3ccccc3[C@@]23CCC(=O)N(CC(C)C)C3=N1 | . | . | . | . | 8%[14.2 µM] | .
CCN(CC(=O)Nc1c(F)cccc1F)C(=O)c1ccc(N2CCCCC2)c([N+](=O)[O-])c1 | -11% | -21% | 7.1µM* | -25% | ? | -20
C=CCn1c(SCc2nc3ccccc3c(=O)[nH]2)nc2ccccc2c1=O | . | 0% | -23% | -9% | -18% | -61*
O=C(c1ccc2c(c1)N(Cc1ccc(F)cc1Cl)C(=O)c1ccccc1S2)N1CCC2(CC1)OCCO2 | -3% | -4% | ? | -3% | . | -68*
COc1ccc(/C=N/NC(=S)Nc2cccc(C(=O)O)c2)cc1OC | i | 16µM* | ? | -11% | ? | -34
COCc1c(C(=O)N2CCN(C3CCCC3)CC2)cnn1-c1nccc(-c2cc(C)sc2C)n1 | -12% | -1% | . | -10% | . | .
O=S(=O)(CC(CN1CCCC1)N1CCCC1)c1ccc2ccccc2c1 (configuration not stated) | . | 0% | 10µM* | . | 18µM* | -102*
COc1ccccc1NC(=O)CSc1nnc(NC(=O)Nc2ccc(C)cc2)s1 | -6%[7.34 µM] | -8% | ? | -15%[7.34 µM] | . | -86*
